The text below walks through data of PubChem BioAssay.

A short description of test [1]: binders of probe aFSTL3 on microarray, primary screen, stem cell growth factor project, biochemical, small-molecule microarray, fluorescence 635/667 (AID 1064).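 Note: measures binding of the biotinylated anti-FSTL3 antibody to printed compounds.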 The note with it: higher = more signal.
A short description of test [2]: binders from COS7 lysate, DM2A8 probe, primary screen, torsin A project, cell lysate, small-molecule microarray, fluorescence 635/667 (AID 1065). To be noted: higher = more signal, COS7 lysate expressing mutant human TOR1A.
A short description of test [3]: binders of probe aFGF2 on microarray, primary screen, stem cell growth factor project, biochemical, small-molecule microarray, fluorescence 635/667 (AID 1067).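 Note: measures binding of biotinylated aFGF2 protein to printed compounds on slides; z-score merges feature fluorescence and signal-to-noise across triplicate slides.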 To be noted: higher = more signal.
Test [4] can be described thus: binders of probe aFGF10 on microarray, primary screen, stem cell growth factor project, biochemical, small-molecule microarray, fluorescence 635/667 (AID 1071).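 Note: score merges 667 nm spot intensity and signal to noise from triplicate slides.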 The note with it: higher = more signal.
For test [5], the target named is Neurogenic locus notch homolog protein 2 (Homo sapiens) (UniProt Q04721). In words: Notch2 binders on small-molecule microarrays, primary screen, biochemical, small-molecule microarray, 635 nm fluorescence, stem cell growth factors (AID 1073). To be noted: Notch2 binding, higher = more signal.
Test [6] concerns the target Pro-neuregulin-1, membrane-bound isoform (Homo sapiens) (UniProt Q02297). In words: NRG1 binders on small-molecule microarrays, primary screen, psychiatric disease protein project, biochemical, small-molecule microarray, fluorescence 635/667 (AID 1075).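 Note: score combines 667 nm spot fluorescence with signal to noise.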 The note with it: NRG1 binding, 635 nm fluorescence, higher = more signal.
Test [7] deals with Neuregulin-1 EGF-like domain. Description: binders of neuregulin-1 EGF-like domain, primary screen, biochemical, small-molecule microarray, 635 nm fluorescence (AID 1081).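 Note: binding of the protein to compounds printed on small-molecule microarray slides.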 To be noted: small-molecule microarray binding, higher = more signal.
Test [8] can be described thus: FRG1 promoter luciferase signal modulators, primary screen, FRG1 inhibition for FSHD, cell-based, C2C12 myotubes, firefly/Renilla luciferase, luminescence (AID 1084). The note with it: higher = more signal, called active from +8 up or from −8 down.
A short description of test [9]: binders of probe aFST on microarray, primary screen, stem cell growth factor project, biochemical, small-molecule microarray, fluorescence 635/667 (AID 1086).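 Note: score merges 667 nm fluorescence with signal-to-noise of each printed compound spot.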 The note with it: higher = more signal.
Test [10] is described as follows: binders of probe aHhip on microarray, primary screen, stem cell growth factor project, biochemical, small-molecule microarray, fluorescence 635/667 (AID 1087).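 Note: score merges spot fluorescence at 667nm with spot signal to noise ratio.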 The note with it: higher = more signal.
Test [11] has as its system PRMT1 (protein arginine N-methyltransferase 1). In words: PRMT1 binders on small-molecule microarrays, primary screen, biochemical, small-molecule microarray, 635 nm fluorescence (AID 1088).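 Note: binding of Prmt1 protein to compounds spotted on small-molecule microarray slides.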 The note with it: small-molecule microarray binding, higher = more signal.
Test [12] in a line: yeast growth modulation, basal conditions, primary screen, YJM789 clinical isolate, OD600, 24 h (AID 1089).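 Note: growth of clinical yeast isolate S. cerevisiae YJM 789 seeded 1000 cells per well; test concentration not given here.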 The note with it: S. cerevisiae YJM789 growth, higher = more signal, called active from +8 up or from −8 down.
Test [13] is described as follows: fission yeast growth modulation, primary screen, strain 972, OD600, 24 h, no modulator (AID 1090).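 Note: basal condition with compound alone and no growth modifier present; test concentration not given here.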 The note with it: S. pombe 972 growth, higher = more signal, called active from +8 up or from −8 down.
The nature of test [14]: S. cerevisiae growth modulation with rapamycin, primary screen, strain BY4716, OD600, 96 h (AID 1091). Note: test concentration not given here. The note with it: higher = more signal, called active from +8 up or from −8 down.
Test [15] concerns the target Torsin-1A-interacting protein 2 (Homo sapiens) (UniProt Q8NFQ8). In words: LULL1 binders on small-molecule microarray, primary screen, cell lysate, human LULL1 lysate, 635/667 nm fluorescence (AID 1092).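 Note: probe is lysate of COS7 cells overexpressing human LULL1; score merges per-feature 667 nm fluorescence with signal-to-noise.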 To be noted: hLULL1 lysate binding, 635 nm fluorescence, higher = more signal.
The nature of test [16]: E. coli growth modulation, two-sided OD650, primary screen, E. coli filamentation project, strain DRC41, 24 h (AID 1093).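 Note: MC1000 strain lacking acrAB efflux and sulA so SOS filamentation is blocked; test concentration not given here.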 The note with it: OD650, 24 h, higher = more signal, called active from +8 up or from −8 down.
Test [17] is described as follows: small-molecule microarray binders of probe aLefty2, primary screen, biochemical, biotinylated probe, 635/667 nm fluorescence (AID 1094).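 Note: score merges spot fluorescence near 667 nm with spot signal-to-noise ratio.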 To be noted: higher = more signal.
The test system of test [18] is Noggin (protein binding on small-molecule microarray). In words: Noggin binders on small-molecule microarray, primary screen, biochemical, 635/667 nm fluorescence (AID 1095).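 Note: score merges 667 nm feature fluorescence with signal to noise over triplicate slides.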 To be noted: 635 nm fluorescence, higher = more signal.
Test [19] concerns the target Neurogenic locus notch homolog protein 3 (Homo sapiens) (UniProt Q9UM47). In words: NOTCH3 binders on small-molecule microarray, primary screen, biochemical, 635/667 nm fluorescence (AID 1096). To be noted: NOTCH3 binding, 635 nm fluorescence, higher = more signal.
Test [20] is described as follows: small-molecule microarray binders of probe aEGFR, primary screen, biochemical, biotinylated probe, 635/667 nm fluorescence (AID 1097).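 Note: probe is a biotinylated anti-EGFR antibody binding compounds printed on slides; score combines fluorescence near 667 nm and signal to noise of each spot.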 The note with it: higher = more signal.

The source made the active and inactive calls.

Sequence of Neurogenic locus notch homolog protein 3 (Homo sapiens) (Q9UM47 whole entry, looked up): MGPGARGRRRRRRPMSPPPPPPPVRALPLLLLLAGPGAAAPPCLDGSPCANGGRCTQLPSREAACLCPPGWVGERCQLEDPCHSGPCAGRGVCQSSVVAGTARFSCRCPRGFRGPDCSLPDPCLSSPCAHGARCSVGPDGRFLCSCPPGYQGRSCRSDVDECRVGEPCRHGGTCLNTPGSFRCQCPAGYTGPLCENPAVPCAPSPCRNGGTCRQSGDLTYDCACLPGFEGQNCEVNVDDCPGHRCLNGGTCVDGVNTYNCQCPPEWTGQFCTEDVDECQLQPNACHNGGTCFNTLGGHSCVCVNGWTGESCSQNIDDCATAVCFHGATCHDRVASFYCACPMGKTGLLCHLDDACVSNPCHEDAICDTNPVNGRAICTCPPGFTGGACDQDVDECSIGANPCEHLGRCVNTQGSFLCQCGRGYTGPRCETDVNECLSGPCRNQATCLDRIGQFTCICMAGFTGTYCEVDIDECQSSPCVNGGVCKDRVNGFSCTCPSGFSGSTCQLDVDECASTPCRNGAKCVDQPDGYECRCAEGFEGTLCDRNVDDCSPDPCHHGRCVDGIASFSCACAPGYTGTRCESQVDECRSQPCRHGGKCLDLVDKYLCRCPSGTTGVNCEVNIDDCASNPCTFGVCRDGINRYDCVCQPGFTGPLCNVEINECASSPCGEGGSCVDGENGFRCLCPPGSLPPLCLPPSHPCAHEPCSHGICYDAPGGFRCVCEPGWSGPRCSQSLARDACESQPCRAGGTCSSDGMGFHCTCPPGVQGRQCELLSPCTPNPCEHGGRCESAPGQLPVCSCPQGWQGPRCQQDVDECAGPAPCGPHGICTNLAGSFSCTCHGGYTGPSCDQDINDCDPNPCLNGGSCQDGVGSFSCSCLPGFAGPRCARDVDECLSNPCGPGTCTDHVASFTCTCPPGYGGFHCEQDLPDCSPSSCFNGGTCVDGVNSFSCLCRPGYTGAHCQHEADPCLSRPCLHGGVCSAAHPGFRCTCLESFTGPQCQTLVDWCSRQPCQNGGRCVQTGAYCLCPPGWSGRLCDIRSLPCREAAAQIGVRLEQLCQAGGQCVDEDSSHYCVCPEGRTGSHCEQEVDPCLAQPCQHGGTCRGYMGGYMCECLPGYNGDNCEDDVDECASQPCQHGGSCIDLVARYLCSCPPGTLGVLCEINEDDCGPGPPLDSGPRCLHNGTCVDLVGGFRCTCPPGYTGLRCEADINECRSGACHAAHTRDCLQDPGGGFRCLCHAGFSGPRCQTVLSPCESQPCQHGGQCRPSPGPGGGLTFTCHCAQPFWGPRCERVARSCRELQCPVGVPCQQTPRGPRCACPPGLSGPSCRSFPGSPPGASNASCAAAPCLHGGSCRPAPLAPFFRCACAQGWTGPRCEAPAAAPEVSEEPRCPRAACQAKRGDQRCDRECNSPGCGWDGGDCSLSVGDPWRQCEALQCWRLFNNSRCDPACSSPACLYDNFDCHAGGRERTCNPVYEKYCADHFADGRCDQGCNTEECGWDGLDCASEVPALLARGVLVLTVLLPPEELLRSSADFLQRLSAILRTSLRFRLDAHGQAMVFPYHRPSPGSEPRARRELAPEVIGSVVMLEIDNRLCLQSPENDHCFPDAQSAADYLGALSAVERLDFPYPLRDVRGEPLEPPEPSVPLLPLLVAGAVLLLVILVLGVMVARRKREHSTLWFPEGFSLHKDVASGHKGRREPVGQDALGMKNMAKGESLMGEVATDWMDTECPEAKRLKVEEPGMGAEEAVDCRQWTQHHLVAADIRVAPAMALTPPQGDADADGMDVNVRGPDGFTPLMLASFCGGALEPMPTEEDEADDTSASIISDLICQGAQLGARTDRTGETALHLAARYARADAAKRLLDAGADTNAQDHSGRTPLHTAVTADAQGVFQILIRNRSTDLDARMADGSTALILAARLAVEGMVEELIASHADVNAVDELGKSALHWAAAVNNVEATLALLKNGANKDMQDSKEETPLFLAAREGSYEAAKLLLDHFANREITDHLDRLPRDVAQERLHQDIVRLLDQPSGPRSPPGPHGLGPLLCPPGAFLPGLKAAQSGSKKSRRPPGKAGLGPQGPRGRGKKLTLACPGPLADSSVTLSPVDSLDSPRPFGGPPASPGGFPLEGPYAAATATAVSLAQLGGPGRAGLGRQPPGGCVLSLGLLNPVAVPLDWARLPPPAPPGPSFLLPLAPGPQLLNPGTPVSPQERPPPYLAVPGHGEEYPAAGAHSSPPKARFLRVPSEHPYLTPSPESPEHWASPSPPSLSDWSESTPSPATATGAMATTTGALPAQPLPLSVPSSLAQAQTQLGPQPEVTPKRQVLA
Sequence of Pro-neuregulin-1, membrane-bound isoform (Homo sapiens) (Q02297 whole entry, looked up, the tested form may be a part, canonical isoform): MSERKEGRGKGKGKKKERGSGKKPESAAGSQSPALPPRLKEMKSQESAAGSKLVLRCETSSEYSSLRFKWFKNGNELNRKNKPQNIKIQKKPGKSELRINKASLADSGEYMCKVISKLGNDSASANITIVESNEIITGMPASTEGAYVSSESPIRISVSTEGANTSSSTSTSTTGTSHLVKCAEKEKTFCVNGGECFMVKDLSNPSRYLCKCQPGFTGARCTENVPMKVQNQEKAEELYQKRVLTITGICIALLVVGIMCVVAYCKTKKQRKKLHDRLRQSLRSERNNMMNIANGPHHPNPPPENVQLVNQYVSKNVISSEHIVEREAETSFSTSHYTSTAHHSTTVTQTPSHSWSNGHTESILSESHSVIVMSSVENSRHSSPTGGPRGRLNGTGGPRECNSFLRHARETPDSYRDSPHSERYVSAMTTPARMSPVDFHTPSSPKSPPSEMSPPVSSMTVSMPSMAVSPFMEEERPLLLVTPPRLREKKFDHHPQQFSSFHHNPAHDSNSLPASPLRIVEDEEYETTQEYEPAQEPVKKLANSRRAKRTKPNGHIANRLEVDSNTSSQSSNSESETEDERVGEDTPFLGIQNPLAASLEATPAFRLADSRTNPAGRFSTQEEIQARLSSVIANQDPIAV
Sequence of Torsin-1A-interacting protein 2 (Homo sapiens) (Q8NFQ8 whole entry, looked up): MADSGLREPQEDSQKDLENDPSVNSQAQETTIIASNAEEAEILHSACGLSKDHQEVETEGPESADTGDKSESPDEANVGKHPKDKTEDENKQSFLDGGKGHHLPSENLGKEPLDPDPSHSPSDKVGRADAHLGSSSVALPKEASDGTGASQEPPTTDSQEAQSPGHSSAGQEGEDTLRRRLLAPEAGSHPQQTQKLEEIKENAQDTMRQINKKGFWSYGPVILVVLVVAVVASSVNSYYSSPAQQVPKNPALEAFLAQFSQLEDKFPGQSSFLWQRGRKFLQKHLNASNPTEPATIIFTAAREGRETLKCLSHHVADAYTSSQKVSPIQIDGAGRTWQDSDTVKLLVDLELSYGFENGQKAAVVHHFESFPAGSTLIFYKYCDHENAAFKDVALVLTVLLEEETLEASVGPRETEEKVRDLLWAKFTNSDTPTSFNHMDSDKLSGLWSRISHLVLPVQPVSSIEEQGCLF

Take `Cc1ccccc1C(O)C1C=CC2C(=O)N(C)C(=O)C2N1Nc1ccc([N+](=O)[O-])cc1[N+](=O)[O-]` (stereo not given): the composite z-score in test [1] is -0.0166; in test [2], 0.14; in test [3], 0.084; in [4], 0.922; in [5], 1.65; in test [6] it was 1.65. In addition, the composite z-score was 1.27 in test [7]; 1.59 in [9]; -0.0645 in test [10]; 1.56 in test [11]; 3.45 in test [15]; 0.25 in [17]. The composite z-score in [18] is 0.17; in test [19], 1.08; in test [20], 0.0801. Also, the z-score is 0.248 (inactive) in test [8]; 0.426 (inactive) in test [12]; 0.73 (inactive) in test [13]; 0.969 (inactive) in test [14]; -1.24 (inactive) in test [16].
Turning to `CN1C(=O)C2C=CC(C(O)COCc3ccccc3)N(Nc3ccccc3)C2C1=O` (stereo not given), the composite z-score in test [1] is -0.121; in test [2] it was 0.165; in test [3], 0.308; in [4], 0.389; in [5], 1.33; in test [6] it was 0.374. The composite z-score in [7] is 1; in test [9], 0.486; in test [10], -0.166; in [11], 0.691; in test [15] it was 3.54; in [17], 0.147. The composite z-score in test [18] is 0.28; in [19] it was 0.896; in test [20] it was -0.0232. For the same compound, the z-score in [8] was 0.146 (inactive); in test [12], 0.12 (inactive); in [13], 1.15 (inactive); in test [14] it was -0.116 (inactive); in test [16] it was -0.309 (inactive).
On to `O=C1O[C@H](c2ccccc2)[C@H](c2ccccc2)N2[C@H]1[C@@H](C(=O)N1CCCCCCC1)[C@]1(C(=O)Nc3ccccc31)[C@H]2c1ccc(O)cc1`, for which the composite z-score stood at 4.2 in [1]; 2.71 in test [2]; 1.1 in test [3]; 1.61 in [4]; 1.83 in test [5]; 2.55 in test [6]. The composite z-score in test [7] amounted to 1.37; in test [9], 3.92; in test [10], 4.73; in test [11], 1.55; in [15], 4.82; in test [17], 2.02. For the same compound, the composite z-score in test [18] was 2.26; in test [19], 1.01; in test [20], 1.5. The z-score was 0.168 (inactive) in [8]; 0.532 (inactive) in test [12]; 0.556 (inactive) in [13]; 0.874 (inactive) in test [14]; 0.248 (inactive) in test [16].
Consider `CCOC(=O)C1=CCC(c2cccc(Cl)c2)O1` (stereo not given), for which the composite z-score is -0.267 in test [1]; 0.491 in test [2]; -0.0036 in test [3]; 0.0428 in [4]; 0.105 in test [5]; 1.06 in test [6]. Moreover, the composite z-score in test [7] is 0.575; in test [9] it was 0.0826; in [10], -0.131; in test [11], 0.487; in [15], 0.744; in test [17] it was -0.0831. Further, the figures for the composite z-score in test [18], in test [19] and in test [20] were -0.0785, 0.186 and -0.0953, respectively. The z-score is -0.242 (inactive) in [8]; -2.79 (inactive) in test [12]; -0.615 (inactive) in test [13]; 3.33 (inactive) in [14]; 0.558 (inactive) in [16].
On to `C=C(CCCC)/C(=C/C[C@@H](OC(=O)c1ccncc1)c1ccccc1OCCO)c1cc(C(=O)OC)ccc1OC`, for which the composite z-score in [1] is -0.256; in test [2], 0.815; in test [3], -0.0628; in [4], 0.173; in [5] it was 0.791; in test [6], 1.17. The composite z-score is 1.2 in [7]; -0.242 in [9]; -0.0296 in [10]; 1.49 in test [11]; 2.75 in test [15]; -0.0154 in test [17]. Further, the composite z-score in [18] amounted to 0.987; in test [19] it was 0.754; in test [20], 0.0895. The z-score is 0.488 (inactive) in [8]; 0.176 (inactive) in test [12]; -0.587 (inactive) in [13]; 0.259 (inactive) in test [14]; 0.478 (inactive) in [16].
